Data: PubChem BioAssay (NCATS)
Records with an inconclusive call do not appear. Entries that show only a call come without a potency. Activity calls are given as the source filed them. Calls come from the whole dose curve; as a rule, active = well fitted inhibition curve with a large enough effect; inconclusive = small, poorly fitted or top-dose-only effect; inactive = flat fitted curve, though single readings scatter.

Columns and labels:
Assay in all cases: qHTS profiling for inhibitors of Plasmodium falciparum proliferation (AID 504749); note: nearly all actives have a fitted effect of over 60% in size
Details in all cases: P. falciparum in erythrocytes, SYBR Green DNA, 72 h; series mostly up to 28.7 µM
[1] = tested on: CP192
In short: (§1)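 Three-day growth assay of blood-stage parasites in erythrocytes (0.3% parasitemia, 2.5% hematocrit) at 37 C, 5% CO2, quantified by SYBR Green DNA staining after overnight detergent lysis.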

[2] = tested on: CP194
In short: as §1

[3] = tested on: CP201
In short: as §1

[4] = tested on: CP211
In short: as §1

[5] = tested on: CP215
In short: as §1

[6] = tested on: CP217
In short: as §1

[7] = tested on: CP237
In short: as §1

[8] = tested on: CP238
In short: as §1

[9] = tested on: CP247
In short: as §1

[10] = tested on: CP203
In short: as §1
Potency is the fitted concentration of half-maximal effect.

| Structure (SMILES) | Potency [1] | Potency [2] | Potency [3] | Potency [4] | Potency [5] | Potency [6] | Potency [7] | Potency [8] | Potency [9] | Potency [10] |
| --- | --- | --- | --- | --- | --- | --- | --- | --- | --- | --- |
| CSc1ccc(C(=O)c2[nH]c(=O)[nH]c2C)cc1 | inactive | inactive | inactive | inactive | inactive | inactive | inactive | inactive | inactive | – |
| NC/C=C/C(=O)O | inactive | inactive | inactive | inactive | inactive | inactive | inactive | inactive | inactive | – |
| CC1=NS(=O)(=O)c2cc(Cl)ccc2N1 | inactive | inactive | inactive | inactive | inactive | inactive | inactive | – | – | – |
| O=c1[nH]c(=O)n([C@H]2C[C@H](O)[C@@H](CO)O2)cc1Br | inactive | inactive | inactive | inactive | inactive | inactive | inactive | inactive | inactive | – |
| Nc1ncn([C@@H]2O[C@H](CO)[C@@H](O)[C@H]2O)c(=O)n1 | inactive | inactive | inactive | inactive | inactive | inactive | inactive | inactive | inactive | – |
| Nc1nc(N)c2nc(-c3ccccc3)c(N)nc2n1 | inactive | inactive | inactive | inactive | inactive | inactive | inactive | inactive | inactive | – |
| COC(=O)[C@@H](N)Cc1ccc(O)c(O)c1 | inactive | inactive | inactive | inactive | inactive | inactive | – | inactive | – | – |
| CNC1(C)C2CCC(C2)C1(C)C (stereo unspecified) | inactive | inactive | inactive | inactive | inactive | inactive | 7.94 µM (active) | inactive | inactive | – |
| CCOC(=O)c1cnc2c(cnn2CC)c1NN=C(C)C | inactive | inactive | inactive | inactive | inactive | inactive | inactive | inactive | inactive | – |
| CC(C)NNC(=O)c1ccncc1 | inactive | inactive | inactive | inactive | inactive | – | inactive | inactive | inactive | inactive |
| CCN(CC)CC(=O)Nc1c(C)cccc1C | inactive | inactive | inactive | inactive | inactive | inactive | – | inactive | inactive | inactive |
| CCn1ccnc1CC1COc2ccccc2O1 (stereo unspecified) | inactive | inactive | inactive | inactive | inactive | inactive | inactive | inactive | inactive | – |
| Cc1ccc(Cl)c(Nc2ccccc2C(=O)O)c1Cl | inactive | inactive | inactive | inactive | inactive | inactive | – | inactive | inactive | – |
| CN(C)C(=O)Oc1ccc[n+](C)c1 | inactive | inactive | inactive | inactive | inactive | inactive | inactive | inactive | – | – |
| CN1CCN(C2=Nc3ccccc3Oc3ccc(Cl)cc32)CC1 | inactive | inactive | inactive | inactive | inactive | inactive | inactive | inactive | inactive | – |
| COC(=O)[C@H]1[C@H]2C[C@@H]3c4[nH]c5cc(OC)ccc5c4CCN3C[C@H]2C[C@@H](OC(=O)c2cc(OC)c(OC)c(OC)c2)[C@@H]1OC | 13.5 µM (active) | 9.53 µM (active) | 12 µM (active) | 6.75 µM (active) | 9.53 µM (active) | 11.2 µM (active) | 11.2 µM (active) | 11.2 µM (active) | 11.2 µM (active) | – |
| Cc1ccc(=O)n(-c2ccccc2)c1 | inactive | inactive | inactive | inactive | inactive | inactive | inactive | inactive | inactive | – |
| O=C(O)CCCCCCCC(=O)O | inactive | inactive | inactive | inactive | inactive | inactive | inactive | inactive | inactive | inactive |
| NS(=O)(=O)c1cc2c(cc1Cl)NC(C1CC3C=CC1C3)NS2(=O)=O (stereo unspecified) | inactive | inactive | inactive | inactive | inactive | inactive | inactive | inactive | inactive | – |

| Structure (SMILES) | Potency [1] | Potency [2] | Potency [3] | Potency [4] | Potency [5] | Potency [6] | Potency [7] | Potency [8] | Potency [9] | Potency [10] |
| --- | --- | --- | --- | --- | --- | --- | --- | --- | --- | --- |
| O=C1CC2(CCCC2)CC(=O)N1CCCCN1CCN(c2ncccn2)CC1 | inactive | inactive | inactive | inactive | inactive | inactive | – | inactive | inactive | – |
| NC(Cc1ccc(Cl)cc1)C(=O)O (stereo unspecified) | inactive | inactive | inactive | inactive | inactive | inactive | inactive | inactive | inactive | – |
| COc1cc2c(cc1OC)-c1cc(=Nc3c(C)cc(C)cc3C)n(C)c(=O)n1CC2 | 9.53 µM (active) | 4.78 µM (active) | 4.26 µM (active) | – | 5.36 µM (active) | 3.55 µM (active) | 3.16 µM (active) | 10 µM (active) | 5.62 µM (active) | 7.57 µM (active) |
| CCN1CCc2nc(N)oc2CC1 | inactive | inactive | inactive | inactive | inactive | inactive | inactive | inactive | inactive | – |
| CC(C)(Oc1ccc(CCNC(=O)c2ccc(Cl)cc2)cc1)C(=O)O | inactive | inactive | inactive | inactive | inactive | inactive | inactive | inactive | inactive | – |
| NC(=Nc1ccccc1)Nc1ccccc1 | inactive | inactive | inactive | inactive | inactive | inactive | – | inactive | inactive | inactive |
| O=C(O)CN(CCN(CC(=O)O)CC(=O)O)CCN(CC(=O)O)CC(=O)O | inactive | inactive | inactive | inactive | inactive | inactive | inactive | inactive | inactive | – |
| CC(=O)Nc1nnc(S(N)(=O)=O)s1 | inactive | inactive | inactive | inactive | inactive | inactive | inactive | inactive | inactive | – |
| CCCCNC(=O)NS(=O)(=O)c1ccc(C)cc1 | inactive | inactive | inactive | inactive | inactive | inactive | inactive | inactive | inactive | – |
| OCCN1CCN(CC/C=C2/c3ccccc3Sc3ccc(C(F)(F)F)cc32)CC1 | 9.53 µM (active) | 7.57 µM (active) | 10.7 µM (active) | 5.36 µM (active) | 12 µM (active) | – | 10 µM (active) | – | 8.91 µM (active) | 9.53 µM (active) |
| C#CCN(C)CCCOc1ccc(Cl)cc1Cl | inactive | inactive | inactive | inactive | inactive | inactive | inactive | inactive | inactive | – |
| C[n+]1cc2c3c(ccc2c2ccc4cc5c(cc4c21)OCO5)OCO3 | inactive | inactive | inactive | inactive | inactive | – | inactive | inactive | – | – |
| CC1=C(C)C(=O)C(CCCCC#CCCCC#CCO)=C(C)C1=O | – | 19 µM (active) | – | – | 15.1 µM (active) | 10 µM (active) | – | – | – | 15.1 µM (active) |
| CC(C)(C)c1ccc(C(=O)CCCN2CCC(OC(c3ccccc3)c3ccccc3)CC2)cc1 | – | – | – | – | – | 7.94 µM (active) | 11.2 µM (active) | 11.2 µM (active) | – | – |
| CN(C(=O)CCCOc1ccc2[nH]c(=O)ccc2c1)C1CCCCC1 | inactive | – | inactive | inactive | inactive | inactive | inactive | inactive | – | – |
| CCCC(C(=O)OCCN(CC)CC)(c1ccccc1)c1ccccc1 | 9.53 µM (active) | – | – | – | 12 µM (active) | – | 10 µM (active) | – | 8.91 µM (active) | – |
| CC(C)COCC(CN(Cc1ccccc1)c1ccccc1)N1CCCC1 (stereo unspecified) | inactive | inactive | – | inactive | 7.57 µM (active) | inactive | 5.01 µM (active) | inactive | inactive | – |
| CCN(CC)CCOCCOC(=O)C1(c2ccccc2)CCCC1 | inactive | – | inactive | inactive | 15.1 µM (active) | 11.2 µM (active) | 2.51 µM (active) | – | – | 6.75 µM (active) |
| OCCN1CCN(CCCN2c3ccccc3C=Cc3ccccc32)CC1 | 10.7 µM (active) | 7.57 µM (active) | – | 12 µM (active) | 8.49 µM (active) | 7.08 µM (active) | 5.01 µM (active) | 11.2 µM (active) | 5.01 µM (active) | – |

| Structure (SMILES) | Potency [1] | Potency [2] | Potency [3] | Potency [4] | Potency [5] | Potency [6] | Potency [7] | Potency [8] | Potency [9] | Potency [10] |
| --- | --- | --- | --- | --- | --- | --- | --- | --- | --- | --- |
| NC(N)=NC(=O)Cc1c(Cl)cccc1Cl | – | – | – | – | – | 6.31 µM (active) | – | inactive | – | – |
| COc1ccc(CN(CCN(C)C)c2ccccn2)cc1 | inactive | – | inactive | inactive | inactive | inactive | 5.01 µM (active) | inactive | inactive | – |
| Cc1nc2sccn2c(=O)c1CCN1CCC(=C(c2ccc(F)cc2)c2ccc(F)cc2)CC1 | inactive | – | inactive | inactive | – | – | – | – | – | – |
| CC(=O)[C@]1(O)Cc2c(O)c3c(c(O)c2[C@@H](O[C@H]2C[C@H](N)[C@H](O)[C@H](C)O2)C1)C(=O)c1ccccc1C3=O | – | 15.1 µM (active) | – | 13.5 µM (active) | 10.7 µM (active) | 5.01 µM (active) | 3.55 µM (active) | 7.08 µM (active) | – | – |
| CN(C)CCCN1c2ccccc2Sc2ccc(C(F)(F)F)cc21 | inactive | – | inactive | inactive | – | – | – | inactive | inactive | – |
| CNCCC(Oc1ccccc1OC)c1ccccc1 (stereo unspecified) | inactive | – | – | inactive | inactive | – | inactive | – | – | – |
| CC(C)[N+](C)(CCOC(=O)C1c2ccccc2Oc2ccccc21)C(C)C | – | – | inactive | inactive | inactive | – | – | – | – | – |
| NC(=O)N1c2ccccc2C=Cc2ccccc21 | inactive | inactive | inactive | – | inactive | inactive | inactive | inactive | inactive | – |
| OC(CCN1CCCCC1)(c1ccccc1)C1CCCCC1 (stereo unspecified) | inactive | – | inactive | inactive | inactive | inactive | inactive | inactive | inactive | inactive |
| COc1cc(C(=O)OCCCN2CCCN(CCCOC(=O)c3cc(OC)c(OC)c(OC)c3)CC2)cc(OC)c1OC | – | – | – | – | – | – | 6.31 µM (active) | – | 7.94 µM (active) | – |
| CCN(CC)CCNC(=O)c1cc(S(C)(=O)=O)ccc1OC | – | – | – | – | – | inactive | inactive | inactive | inactive | – |
| CN(C)C/C=C(/c1ccc(Br)cc1)c1cccnc1 | – | inactive | inactive | – | inactive | inactive | – | inactive | inactive | – |
| CCCCCCCC/C=C\CCCCCCCC(=O)NCc1ccc(O)c(OC)c1 | inactive | inactive | inactive | inactive | inactive | – | – | – | 7.08 µM (active) | – |
| CN(C)C(=O)Oc1cccc([N+](C)(C)C)c1 | inactive | inactive | inactive | inactive | – | inactive | inactive | inactive | inactive | – |
| CN(C)CC/C=C1\c2ccccc2COc2ccccc21 | inactive | – | – | – | – | – | – | – | – | 13.5 µM (active) |
| CN(C)CCN(Cc1cccs1)c1ccccn1 | – | – | – | – | – | – | 2 µM (active) | 11.2 µM (active) | – | – |
| O=C1NCN(c2ccccc2)C12CCN(CCCC(c1ccc(F)cc1)c1ccc(F)cc1)CC2 | – | – | – | – | – | 8.91 µM (active) | 6.31 µM (active) | 8.91 µM (active) | 7.08 µM (active) | – |
| C[C@H](CS)C(=O)N1CCC[C@H]1C(=O)O | – | inactive | inactive | – | inactive | inactive | inactive | inactive | inactive | inactive |
